Measurements reported in PubChem BioAssay (NCI).
This is part of a sample that, as a whole, favours compounds with a hit. Of some 79,000 tested, about 15% had one in any assay. A number with no mark means an inactive call. The source made the active and inactive calls. Rule as the data show it: active = growth inhibition above about 70%; inactive = the rest.

Assay: NCI Yeast Anticancer Drug Screen. Data for the bub3 strain (AID 167)
Conditions: S. cerevisiae bub3 mutant strain, at 5.0 µM (retest, dose inferred, filed as 0.5), stronger effect = higher value
Method in brief: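 Yeast carrying a defined mutation is treated with each compound, and growth is compared with that of vehicle-exposed cells to give inhibition.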

**Q.** With `CCOP(=O)(OCC)C(Cc1ccccc1)N=C(c1ccccc1)c1ccccc1` (stereo not drawn) as the compound, how does the growth inhibition read?
**A.** The growth inhibition was -7%.

**Q.** With `CCc1ncnc2cc(OCC3CO3)c(OC)cc12` (stereo not drawn) as the compound, how does the growth inhibition read?
**A.** Its growth inhibition is 10%.

**Q.** With `CCOC(=O)[C@H]1Nc2ccccc2C2c3ccccc3CC21` (stereo partly drawn) as the compound, how does the growth inhibition read?
**A.** Its growth inhibition is -6%.

**Q.** For `O=CNc1ccc2c(c1)C(=O)c1ccccc1-2`, which growth inhibition is on record?
**A.** Its growth inhibition is -6%.

**Q.** For `CCOc1ccc2c(c1)c(CC(=O)O)cn2C`, which growth inhibition is on record?
**A.** Its growth inhibition is -49%.

**Q.** Which growth inhibition does the source give for `OC1CSCCCSCCSCCCSC1` here?
**A.** The growth inhibition was 16%.

**Q.** With `N#Cc1c(N)[nH]c2ccc(Sc3ccccc3)cc12` as the compound, how does the growth inhibition read?
**A.** Its growth inhibition is 12%.

**Q.** For `Cc1ccc(-c2ccc(Nc3c4ccccc4nc4ccccc34)cc2)cn1`, which growth inhibition is on record?
**A.** The growth inhibition was 5%.

**Q.** With `c1ccc2c(c1)NC(NC1Nc3ccccc3N1)N2` as the compound, how does the growth inhibition read?
**A.** Its growth inhibition is 19%.

**Q.** With `OC(COc1cccc2ccccc12)CN1CCOCC1` (stereo not drawn) as the compound, how does the growth inhibition read?
**A.** Its growth inhibition is 35%.

**Q.** With `CCC/C(Cl)=N\OC(=O)Nc1ccc(Br)cc1` as the compound, how does the growth inhibition read?
**A.** Its growth inhibition is -48%.

**Q.** Which growth inhibition does the source give for `COc1ccc(/C=C2\SC(=S)N(/C=C/c3nc4ccccc4[nH]c3=O)C2=O)cc1OC` here?
**A.** Its growth inhibition is -14%.

**Q.** With `O=C(NNc1ccnc2cc(Cl)ccc12)/C(=C\c1ccccc1Cl)NC(=O)c1ccccc1` as the compound, how does the growth inhibition read?
**A.** The growth inhibition was 5%.

**Q.** Which growth inhibition does the source give for `CSC1=NNC(SC)=NN1` here?
**A.** Its growth inhibition is 45%.

**Q.** Which growth inhibition does the source give for `Cc1c(C2=C(Br)C(=O)N(C)C2=O)c(=O)n(C)c(=O)n1C` here?
**A.** The growth inhibition was 6%.

**Q.** For `NCCNc1ccc(NCCN)c2c1C(=O)c1c(O)ccc(O)c1C2=O`, which growth inhibition is on record?
**A.** Its growth inhibition is 11%.

**Q.** Which growth inhibition does the source give for `Cn1c(=O)c(-c2ccccc2)c(N=[N+]=[N-])c2ccccc21` here?
**A.** The growth inhibition was -7%.

**Q.** With `CCCCCCCCCCCCCCCCCCOCC(O)COP(=O)(O)OCC1OC(n2cc(F)c(=O)[nH]c2=O)CC1O` (stereo not drawn) as the compound, how does the growth inhibition read?
**A.** The growth inhibition was -12%.

**Q.** For `CCS(=O)(=O)c1ccc(/C=C/C=N/NC(=S)NCC(C)C)cc1`, which growth inhibition is on record?
**A.** The growth inhibition was -12%.

**Q.** For `CCC(=O)Oc1c(Cl)cc(Cl)c2ccccc12`, which growth inhibition is on record?
**A.** Its growth inhibition is 2%.

**Q.** Which growth inhibition does the source give for `COc1cc2c3c(cccc3c1)C(=O)N(CCN(C)C)C2=O` here?
**A.** The growth inhibition was 21%.

**Q.** Which growth inhibition does the source give for `CN(C)c1ccc(C(C#N)=C(C#N)C#N)cc1` here?
**A.** Its growth inhibition is -54%.

**Q.** Which growth inhibition does the source give for `O=C(CCCN1CCC2(CC1)CC(=O)N(N1CCCCCC1)C2=O)c1ccc(F)cc1` here?
**A.** The growth inhibition was 36%.

**Q.** For `O=C1C2C(C(=O)N1c1ccc(OCc3ccccc3)cc1)C1c3ccccc3C2C2CCCCN21` (stereo not drawn), which growth inhibition is on record?
**A.** The growth inhibition was -5%.

**Q.** With `CCN(CC)CCC(=O)c1ccc(Oc2ccc(F)cc2)cc1` as the compound, how does the growth inhibition read?
**A.** Its growth inhibition is 55%.

**Q.** Which growth inhibition does the source give for `O=Nc1c(NO)ccc2nn(-c3ccccc3)nc12` here?
**A.** The growth inhibition was 1%.

**Q.** For `CC(=O)SCCC[Si](C)(C)CCCSC(C)=O`, which growth inhibition is on record?
**A.** The growth inhibition was 10%.

**Q.** Which growth inhibition does the source give for `O=C(O)C1CCCCC1c1c2ccc(=O)c(O)c-2oc2c(O)c(O)ccc12` (stereo not drawn) here?
**A.** The growth inhibition was -7%.

**Q.** Which growth inhibition does the source give for `Cc1ccc(NN(NC(=O)OC(C)C)C(=O)OC(C)C)cc1` here?
**A.** The growth inhibition was 17%.

**Q.** For `O=C1c2ccccc2C(=O)c2cc(CBr)ccc21`, which growth inhibition is on record?
**A.** The growth inhibition was 30%.

**Q.** For `Cc1c(C(Cc2ccccc2N(C)C(=O)/C=C\C(=O)O)c2c[nH]c3ccccc23)c2ccccc2n1C` (stereo not drawn), which growth inhibition is on record?
**A.** The growth inhibition was -6%.

**Q.** With `CC(C)/C(Cl)=N\OC(=O)Nc1ccc(F)cc1` as the compound, how does the growth inhibition read?
**A.** The growth inhibition was 52%.

**Q.** Which growth inhibition does the source give for `O=C1OC(=O)C2CCCC3CCCC1C32` (stereo not drawn) here?
**A.** The growth inhibition was 53%.

**Q.** Which growth inhibition does the source give for `CCOC(=O)C(NC(=O)c1ccccc1)(N1CCN(c2cc3c(cc2F)c(=O)c(C(=O)O)cn3C2CC2)CC1)C(F)(F)F` (stereo not drawn) here?
**A.** Its growth inhibition is -15%.

**Q.** Which growth inhibition does the source give for `COc1ccc(NC(=S)N/N=C(\c2ccccc2)c2ccccn2)cc1` here?
**A.** Its growth inhibition is 35%.

**Q.** With `C=CCC1=C(C)C(OC(=O)/C=C/c2ccccc2)CC1=O` (stereo not drawn) as the compound, how does the growth inhibition read?
**A.** Its growth inhibition is 25%.

**Q.** Which growth inhibition does the source give for `NNc1c(F)c(F)cc(F)c1F` here?
**A.** Its growth inhibition is 27%.

**Q.** Which growth inhibition does the source give for `COP(=O)(OC)/C(=C\C1=CN(C(c2ccccc2)(c2ccccc2)c2ccccc2)CN1)NC=O` here?
**A.** The growth inhibition was -7%.

**Q.** Which growth inhibition does the source give for `COC(=O)c1cc(-c2ccc(C)cc2)[nH]c(=O)c1C#N` here?
**A.** Its growth inhibition is 33%.

Same assay, conditions: S. cerevisiae bub3 mutant strain, at 11.0 µM, stronger effect = higher value

**Q.** For `CCOP(=O)(OCC)C(Cc1ccccc1)N=C(c1ccccc1)c1ccccc1` (stereo not drawn), which growth inhibition is on record?
**A.** Its growth inhibition is -41%.

**Q.** Which growth inhibition does the source give for `CCc1ncnc2cc(OCC3CO3)c(OC)cc12` (stereo not drawn) here?
**A.** Its growth inhibition is 2%.

**Q.** For `CCOC(=O)[C@H]1Nc2ccccc2C2c3ccccc3CC21` (stereo partly drawn), which growth inhibition is on record?
**A.** The growth inhibition was 23%.

**Q.** Which growth inhibition does the source give for `O=CNc1ccc2c(c1)C(=O)c1ccccc1-2` here?
**A.** Its growth inhibition is 16%.

**Q.** With `CCOc1ccc2c(c1)c(CC(=O)O)cn2C` as the compound, how does the growth inhibition read?
**A.** Its growth inhibition is 12%.

**Q.** For `OC1CSCCCSCCSCCCSC1`, which growth inhibition is on record?
**A.** Its growth inhibition is 16%.

**Q.** Which growth inhibition does the source give for `N#Cc1c(N)[nH]c2ccc(Sc3ccccc3)cc12` here?
**A.** Its growth inhibition is 6%.

**Q.** Which growth inhibition does the source give for `Cc1ccc(-c2ccc(Nc3c4ccccc4nc4ccccc34)cc2)cn1` here?
**A.** Its growth inhibition is -12%.

**Q.** Which growth inhibition does the source give for `c1ccc2c(c1)NC(NC1Nc3ccccc3N1)N2` here?
**A.** The growth inhibition was -2%.

**Q.** With `OC(COc1cccc2ccccc12)CN1CCOCC1` (stereo not drawn) as the compound, how does the growth inhibition read?
**A.** Its growth inhibition is 29%.

**Q.** With `CCC/C(Cl)=N\OC(=O)Nc1ccc(Br)cc1` as the compound, how does the growth inhibition read?
**A.** The growth inhibition was 63%.

**Q.** Which growth inhibition does the source give for `COc1ccc(/C=C2\SC(=S)N(/C=C/c3nc4ccccc4[nH]c3=O)C2=O)cc1OC` here?
**A.** Its growth inhibition is 19%.

**Q.** For `O=C(NNc1ccnc2cc(Cl)ccc12)/C(=C\c1ccccc1Cl)NC(=O)c1ccccc1`, which growth inhibition is on record?
**A.** The growth inhibition was 50%.

**Q.** For `CSC1=NNC(SC)=NN1`, which growth inhibition is on record?
**A.** The growth inhibition was 54%.

**Q.** With `Cc1c(C2=C(Br)C(=O)N(C)C2=O)c(=O)n(C)c(=O)n1C` as the compound, how does the growth inhibition read?
**A.** The growth inhibition was 18%.

**Q.** For `NCCNc1ccc(NCCN)c2c1C(=O)c1c(O)ccc(O)c1C2=O`, which growth inhibition is on record?
**A.** Its growth inhibition is 5%.

**Q.** With `Cn1c(=O)c(-c2ccccc2)c(N=[N+]=[N-])c2ccccc21` as the compound, how does the growth inhibition read?
**A.** The growth inhibition was 35%.

**Q.** Which growth inhibition does the source give for `CCCCCCCCCCCCCCCCCCOCC(O)COP(=O)(O)OCC1OC(n2cc(F)c(=O)[nH]c2=O)CC1O` (stereo not drawn) here?
**A.** The growth inhibition was 1%.

**Q.** Which growth inhibition does the source give for `CCS(=O)(=O)c1ccc(/C=C/C=N/NC(=S)NCC(C)C)cc1` here?
**A.** Its growth inhibition is 0%.

**Q.** With `CCC(=O)Oc1c(Cl)cc(Cl)c2ccccc12` as the compound, how does the growth inhibition read?
**A.** Its growth inhibition is -9%.

**Q.** Which growth inhibition does the source give for `COc1cc2c3c(cccc3c1)C(=O)N(CCN(C)C)C2=O` here?
**A.** The growth inhibition was -9%.

**Q.** Which growth inhibition does the source give for `CN(C)c1ccc(C(C#N)=C(C#N)C#N)cc1` here?
**A.** The growth inhibition was -5%.

**Q.** With `O=C(CCCN1CCC2(CC1)CC(=O)N(N1CCCCCC1)C2=O)c1ccc(F)cc1` as the compound, how does the growth inhibition read?
**A.** Its growth inhibition is 51%.

**Q.** With `O=C1C2C(C(=O)N1c1ccc(OCc3ccccc3)cc1)C1c3ccccc3C2C2CCCCN21` (stereo not drawn) as the compound, how does the growth inhibition read?
**A.** Its growth inhibition is -1%.

**Q.** With `CCN(CC)CCC(=O)c1ccc(Oc2ccc(F)cc2)cc1` as the compound, how does the growth inhibition read?
**A.** Its growth inhibition is 58%.

**Q.** For `O=Nc1c(NO)ccc2nn(-c3ccccc3)nc12`, which growth inhibition is on record?
**A.** Its growth inhibition is 95% (active).

**Q.** With `CC(=O)SCCC[Si](C)(C)CCCSC(C)=O` as the compound, how does the growth inhibition read?
**A.** The growth inhibition was 3%.

**Q.** For `O=C(O)C1CCCCC1c1c2ccc(=O)c(O)c-2oc2c(O)c(O)ccc12` (stereo not drawn), which growth inhibition is on record?
**A.** The growth inhibition was 12%.

**Q.** For `Cc1ccc(NN(NC(=O)OC(C)C)C(=O)OC(C)C)cc1`, which growth inhibition is on record?
**A.** Its growth inhibition is -1%.

**Q.** For `O=C1c2ccccc2C(=O)c2cc(CBr)ccc21`, which growth inhibition is on record?
**A.** The growth inhibition was 1%.

**Q.** For `Cc1c(C(Cc2ccccc2N(C)C(=O)/C=C\C(=O)O)c2c[nH]c3ccccc23)c2ccccc2n1C` (stereo not drawn), which growth inhibition is on record?
**A.** Its growth inhibition is 4%.

**Q.** With `CC(C)/C(Cl)=N\OC(=O)Nc1ccc(F)cc1` as the compound, how does the growth inhibition read?
**A.** Its growth inhibition is 32%.

**Q.** For `O=C1OC(=O)C2CCCC3CCCC1C32` (stereo not drawn), which growth inhibition is on record?
**A.** The growth inhibition was 93% (active).

**Q.** With `CCOC(=O)C(NC(=O)c1ccccc1)(N1CCN(c2cc3c(cc2F)c(=O)c(C(=O)O)cn3C2CC2)CC1)C(F)(F)F` (stereo not drawn) as the compound, how does the growth inhibition read?
**A.** Its growth inhibition is 3%.

**Q.** For `COc1ccc(NC(=S)N/N=C(\c2ccccc2)c2ccccn2)cc1`, which growth inhibition is on record?
**A.** Its growth inhibition is 4%.

**Q.** For `C=CCC1=C(C)C(OC(=O)/C=C/c2ccccc2)CC1=O` (stereo not drawn), which growth inhibition is on record?
**A.** Its growth inhibition is 33%.

**Q.** Which growth inhibition does the source give for `NNc1c(F)c(F)cc(F)c1F` here?
**A.** Its growth inhibition is -3%.

**Q.** With `COP(=O)(OC)/C(=C\C1=CN(C(c2ccccc2)(c2ccccc2)c2ccccc2)CN1)NC=O` as the compound, how does the growth inhibition read?
**A.** Its growth inhibition is -41%.

**Q.** For `COC(=O)c1cc(-c2ccc(C)cc2)[nH]c(=O)c1C#N`, which growth inhibition is on record?
**A.** Its growth inhibition is 6%.
